From PubChem BioAssay (NCI) come the findings set out here.

Values joined by “and” are separate entries in the source; they are usually repeats but may differ in a detail not shown here. Equal entries are not always repeated. Compounds without any hit were thinned out: in the full panel of roughly 79,000, 15% have a hit. A structure can be active in one record and inactive in another. Active and inactive are the calls of the source. Rule as the data show it: active = growth inhibition above about 70%; inactive = the rest.

Test [1] can be described thus: NCI Yeast Anticancer Drug Screen. Data for the rad50 strain (AID 155).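 Also: 0% = growth of vehicle-only cultures of the same strain.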 The following applies: S. cerevisiae rad50 strain growth inhibition; at 50.0 µM; stronger effect = higher value. An outline of the steps:
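Relative growth inhibition (compound vs vehicle) was measured in yeast with a defined repair-gene alteration.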

A short description of test [2]: NCI Yeast Anticancer Drug Screen. Data for the mec2-1 strain (AID 157). Conditions: S. cerevisiae mec2-1 strain, at 50.0 µM, stronger effect = higher value. An outline of the steps: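 Test agents were screened against the mec2-1 yeast strain, with defined DNA repair or cell cycle alteration. Growth was scored as inhibition against vehicle-only controls.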
The nature of test [3]: NCI Yeast Anticancer Drug Screen. Data for the sgs1 mgt1 strain (AID 161).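 Also: 0% = growth of cultures given vehicle only.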 Conditions: S. cerevisiae sgs1 mgt1 strain, at 50.0 µM, stronger effect = higher value. Summed up: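 Inhibition of yeast growth, normalised to vehicle-treated controls, is reported for a strain bearing genetic alterations in DNA damage repair.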
A short description of test [4]: NCI Yeast Anticancer Drug Screen. Data for the cln2 rad14 strain (AID 165).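 Also: 0% = growth equal to vehicle treated cultures.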 The following applies: S. cerevisiae cln2 rad14 strain, at 50.0 µM, stronger effect = higher value. An outline of the steps: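 Growth of compound-exposed yeast (cln2 rad14 genotype) measured and expressed as inhibition relative to vehicle.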
Test [5] is described as follows: NCI Yeast Anticancer Drug Screen. Data for the bub3 strain (AID 167). Conditions: S. cerevisiae bub3 mutant strain, at 50.0 µM, stronger effect = higher value. An outline of the steps:
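Screening used yeast with an engineered genetic alteration affecting cell cycle control. Compound-exposed cultures were compared with vehicle cultures, and reduced growth was taken as inhibition.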

Test [6] in a line: NCI Yeast Anticancer Drug Screen. Data for the mlh1 rad18 strain (AID 175). Conditions: S. cerevisiae mlh1 rad18 strain growth inhibition; at 50.0 µM; stronger effect = higher value. An outline of the steps:
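In this whole-cell yeast screen, a strain with altered DNA damage repair is challenged with compound, and its growth is measured against matched vehicle-treated controls.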

`C=Cc1c(C)c2cc3[nH]c(cc4nc(cc5nc(cc1[nH]2)C(C)=C5CCC(=O)O)C(CCC(=O)O)=C4C)c(C)c3C=C`: the growth inhibition in test [1] is 6.5% (inactive) and 13% (inactive); in test [2] it was 1.5% (inactive) and -13.3% (inactive); in test [3], 9.05% (inactive) and 12.7% (inactive); in test [4], 10.2% (inactive) and 10.5% (inactive); in test [5], 0.65% (inactive) and -0.1% (inactive); in test [6] it was 32.6% (inactive) and 27.1% (inactive).

Regarding `Nc1nc(N)c(Br)c(=O)[nH]1`, the growth inhibition in test [1] is -11.3% (inactive) and 9% (inactive); in test [2], -36.4% (inactive) and -24.6% (inactive); in test [3], -11.3% (inactive) and -38.1% (inactive); in test [4], 12.2% (inactive) and -83.6% (inactive); in test [5], -10.9% (inactive) and -13.3% (inactive); in test [6] it was -6.75% (inactive) and -21.4% (inactive).

On to `O=CC(O)C(O)C(OC1OC(CO)C(O)C(O)C1O)C(O)CO` (stereo unspecified) (tested in a mixture with another compound), for which the growth inhibition in test [1] was 89.5% (active) and 38% (inactive); in test [2], 96.5% (active) and 36.4% (inactive); in test [3], 94.3% (active) and 55.4% (inactive); in test [4], 93.8% (active) and 78.4% (active); in test [5], 98.2% (active) and 80.7% (active); in test [6] it was 95.3% (active) and 49.9% (inactive).

As to `CC(C)CCC(N)C(=O)O` (stereo unspecified), the growth inhibition in test [1] is -11.7% (inactive) and 0.15% (inactive); in test [2], -14.9% (inactive) and -0.55% (inactive); in test [3] it was -11.5% (inactive) and -6% (inactive); in test [4] it was -42.5% (inactive) and -15.7% (inactive); in test [5], -3.25% (inactive) and 3.75% (inactive); in test [6] it was -22.6% (inactive) and -2% (inactive).

For `COc1ccc(C2c3cc(OC)c(OC)cc3CC(C(=O)O)C2C(=O)N(C)C)cc1OC` (stereo unspecified), the growth inhibition was -2.05% (inactive) and -30.2% (inactive) in test [1]; 8% (inactive) and -4.6% (inactive) in test [2]; 35.3% (inactive) and -0.15% (inactive) in test [3]; 26.6% (inactive) and 10.1% (inactive) in test [4]; 4.7% (inactive) and -4% (inactive) in test [5]; 13.1% (inactive) and 1.9% (inactive) in test [6].

In the case of `O=C(O)c1cccnc1`, the growth inhibition is 18.2% (inactive) and 13.2% (inactive) in test [1]; 5.35% (inactive) and -7.8% (inactive) in test [2]; -4.15% (inactive) and -10% (inactive) in test [3]; 2.65% (inactive) and -2.6% (inactive) in test [4]; 5.65% (inactive) and -0.1% (inactive) in test [5]; 18.5% (inactive) and 16.7% (inactive) in test [6].

Consider `CC(=O)OCC(=O)c1ccc(-c2ccccc2)cc1`, for which the growth inhibition in test [1] is 6.55% (inactive) and 7.65% (inactive); in test [2], -14.8% (inactive) and 4.5% (inactive); in test [3], 14.1% (inactive); in test [4], 8.35% (inactive) and -22.8% (inactive); in test [5], 39.9% (inactive) and 28.6% (inactive); in test [6], 18.8% (inactive) and 23.9% (inactive).

As to `O=C(CC(=O)c1ccc(Cl)cc1)Cc1ccc2ccccc2n1`, the growth inhibition is 8.9% (inactive) and 43.4% (inactive) in test [1]; 29.4% (inactive) and 38.6% (inactive) in test [2]; 37.2% (inactive) and 33.5% (inactive) in test [3]; 45% (inactive) and 39.2% (inactive) in test [4]; 52.3% (inactive) and 51% (inactive) in test [5]; 45.3% (inactive) and 10.2% (inactive) in test [6].

In the case of `NNS(=O)(=O)c1ccc(Cl)cc1`, the growth inhibition in test [1] was -3.5% (inactive) and 13.2% (inactive); in test [2], -19.1% (inactive) and 2.45% (inactive); in test [3] it was -5.45% (inactive) and 6.6% (inactive); in test [4], 13.4% (inactive) and -4.4% (inactive); in test [5], 22.9% (inactive) and 9.8% (inactive); in test [6], -8.3% (inactive) and 7% (inactive).

With `O=c1[nH]c(CCc2ccccc2)nc2ccccc12`, the growth inhibition in test [1] is -5.1% (inactive) and -47.5% (inactive); in test [2] it was 7.85% (inactive) and -42.1% (inactive); in test [3], -7.2% (inactive) and -23.5% (inactive); in test [4] it was -38% (inactive) and -11.1% (inactive); in test [5], -26.8% (inactive) and -31.9% (inactive); in test [6] it was -2.8% (inactive) and -4.05% (inactive).

`O=c1cc2oc3cc(O)c(O)cc3c(-c3ccccc3)c-2cc1O`: the growth inhibition in test [1] is -4.25% (inactive) and 15.2% (inactive); in test [2], -16.1% (inactive) and 32.5% (inactive); in test [3], -3.15% (inactive) and 25.9% (inactive); in test [4] it was -5.9% (inactive) and -23.8% (inactive); in test [5], -10.2% (inactive) and 15.9% (inactive); in test [6], -4.15% (inactive) and 34.9% (inactive).

Regarding `CC(=O)c1c(O)c(C)c(O)c2c1OC1=CC(=O)C(C(C)=O)C(=O)C12C` (stereo unspecified), the growth inhibition in test [1] was 30.6% (inactive) and 28.6% (inactive) and -0.1% (inactive); in test [2] it was 21% (inactive) and 17.2% (inactive) and -20.2% (inactive); in test [3], 28.4% (inactive) and 23.8% (inactive) and -25.1% (inactive); in test [4], 37% (inactive) and 23.2% (inactive) and -19.4% (inactive); in test [5], 30.4% (inactive) and 24.9% (inactive) and 12.6% (inactive); in test [6], 23.9% (inactive) and 31.6% (inactive) and -25.6% (inactive).

`CC(=O)OC1CCC2(C)C(CCC3(C)C2CCC2C4=CC(C)(C)CCC4(C)CCC23C)C1(C)C` (stereo unspecified): the growth inhibition in test [1] was 14.1% (inactive) and -0.45% (inactive); in test [2], 10% (inactive) and -9.7% (inactive); in test [3], -10.7% (inactive) and -1.75% (inactive); in test [4], 13.4% (inactive) and -3.6% (inactive); in test [5] it was 10.6% (inactive) and -4.15% (inactive); in test [6], 20.1% (inactive) and 7.15% (inactive).

In the case of `CC(=O)Nc1cc(NC(C)=O)c2ccccc2c1O`, the growth inhibition was -2.65% (inactive) and 4.1% (inactive) in test [1]; 22% (inactive) and 5.85% (inactive) in test [2]; 13.2% (inactive) and 8% (inactive) in test [3]; 6.05% (inactive) and 25.1% (inactive) in test [4]; 18.9% (inactive) and 14.3% (inactive) in test [5]; 2.7% (inactive) and 6.75% (inactive) in test [6].

For the compound `O=C(Oc1ccc(Br)cc1)c1ccccc1`, the growth inhibition in test [1] is 0.75% (inactive) and 5.6% (inactive); in test [2], -12.8% (inactive) and -7.05% (inactive); in test [3], -4.35% (inactive) and -0.05% (inactive); in test [4], -13.9% (inactive) and -27.1% (inactive); in test [5], 30.9% (inactive) and 13.7% (inactive); in test [6], -6.1% (inactive) and 29.4% (inactive).

Take `C/C=C(\C)C(=O)O`: the growth inhibition is 17.6% (inactive) and -9.95% (inactive) in test [1]; 9.3% (inactive) and -5.05% (inactive) in test [2]; -4.9% (inactive) and -41.8% (inactive) in test [3]; 13.2% (inactive) and 2.25% (inactive) in test [4]; 11.4% (inactive) and -42.2% (inactive) in test [5]; 25% (inactive) and 9.75% (inactive) in test [6].

Consider `CN(C)C`, for which the growth inhibition was 17.1% (inactive) and 2.45% (inactive) in test [1]; -30.6% (inactive) and -27.2% (inactive) in test [2]; 10.4% (inactive) and -17.1% (inactive) in test [3]; -3.8% (inactive) and -97.7% (inactive) in test [4]; 9.8% (inactive) and -21.9% (inactive) in test [5]; 7.8% (inactive) and -135% (inactive) in test [6].

For the compound `Cc1cc(Cc2cc(C)c(O)c(C(=O)O)c2)cc(C(=O)O)c1O`, the growth inhibition in test [1] was 0.25% (inactive) and -7.15% (inactive); in test [2] it was 10.1% (inactive) and -0.4% (inactive); in test [3], 2.35% (inactive) and 0.2% (inactive); in test [4], -91.8% (inactive) and -2.45% (inactive); in test [5], 27.3% (inactive) and 4.85% (inactive); in test [6], 7.05% (inactive) and -16.3% (inactive).

For `COC1OC(COC(C)=O)C(OC(C)=O)C(OC(C)=O)C1NC(=O)N(CCCl)N=O` (stereo unspecified), the growth inhibition is -0.5% (inactive) and -15.6% (inactive) in test [1]; -7.1% (inactive) and -8.6% (inactive) in test [2]; -1.2% (inactive) and -13.6% (inactive) in test [3]; 9.65% (inactive) and 20.3% (inactive) in test [4]; 7.95% (inactive) and 16.2% (inactive) in test [5]; -10.5% (inactive) and -14% (inactive) in test [6].

Take `CCCCN(CCCC)CCCN`: the growth inhibition was 13.2% (inactive) and 9.35% (inactive) in test [1]; -1.45% (inactive) and -6.9% (inactive) in test [2]; -18.9% (inactive) and -5.35% (inactive) in test [3]; -11.6% (inactive) and 9.8% (inactive) in test [4]; 6.5% (inactive) and -3.15% (inactive) in test [5]; -9% (inactive) and 11.7% (inactive) in test [6].

With `CC1=NN(c2ccc([N+](=O)[O-])cc2)C(=O)C1[N+](=O)[O-]` (stereo unspecified) (tested in a mixture with another compound), the growth inhibition in test [1] is 20.1% (inactive) and 26.6% (inactive); in test [2], 1.95% (inactive) and 2.9% (inactive); in test [3], 12.3% (inactive) and 34.4% (inactive); in test [4] it was 14.8% (inactive) and 13.1% (inactive); in test [5], -1.75% (inactive) and -1.25% (inactive); in test [6], 3.35% (inactive) and 12.8% (inactive).
